Reference: PubChem BioAssay (EPA / NIEHS)
Values joined by “and” are separate entries in the source; they are usually repeats but may differ in a detail not shown here. Identical values can stand only once. Active and inactive are the calls of the source. The calls were made as follows: active = hit-call score of the fitted dose curve at least 0.9, where 1 is the maximum; inactive = score below 0.9.

Test system: TTR (gene 7276)
Experiment: CCTE_GLTED_hTTR_0.125uM: CCTE's human Transthyretin (hTTR) Inhibition Assay, with 0.125uM TTR, Great Lakes Toxicology and Ecology Division (GLTED) Lab (AID 2284431)
Protocol: CCTE_GLTED_hTTR is a cell-free, single-readout assay designed to test the chemicals' ability to displace T4 from the human transthyretin (TTR) protein. TTR (at 0.125uM or 0.5uM) is incubated in presence of test chemical for 2 hours during which disrupting chemicals displace ANSA from the TTR protein. Results read fluorescence at 380 excitation and 475 emission.CCTE_GLTED_hTTR_0.125uM is the assay component measured from the CCTE_GLTED_hTTR assay. It is designed to make measurements of fluorescent polarization, using a form of binding reporter, as detected with Fluorescence signals by Fluorescence technology.Data from the assay component CCTE_GLTED_hTTR_0.125uM was analyzed at the assay endpoint CCTE_GLTED_hTTR_0.125uM in the positive analysis fitting direction relative to DMSO as the negative control and baseline of activity. Using a type of binding reporter, loss-of-signal activity can be used to understand a chemical's ability to displace T4 from transthyretin. To generalize the intended target to other relatable targets, this assay endpoint is annotated to the 'transporter' intended target family, where the subfamily is 'hormone carrier protein'.
Human transthyretin (TTR) assay, developed at Great Lakes Toxicology and Ecology Division (GLTED) within the EPA's Center for Computational Toxicology and Exposure (CCTE), is designed to test the chemicals' ability to displace T4 from the TTR protein. TTR (0.125uM) is incubated in presence of test chemical for 2 hours during which disrupting chemicals displace ANSA from the TTR protein. Results read fluorescence at 380 excitation and 475 emission.

SMILES | AC50
Cc1cc(Cl)ccc1OCCCC(=O)O | 2.64 µM (active)
O=C(NC(=O)c1c(F)cccc1F)Nc1cc(Cl)c(OC(F)(F)C(F)C(F)(F)F)cc1Cl (configuration not stated) | 2.76 µM (active)
CCOP(=S)(OCC)O/N=C(\C#N)c1ccccc1 | 2.07 µM (active)
Nc1ccc(N)cc1 | 2.42 µM (active)
CCCCCCCCCCCCc1cccc(S(=O)(=O)O)c1 | 6.89 µM (active)
O=C1c2ccccc2C(=O)C1C(=O)C(c1ccccc1)c1ccc(Cl)cc1 (configuration not stated) | 3.48 µM (active)
Oc1cc(Cl)c(Cl)cc1Cl | 0.114 µM (active)
Oc1c(Br)cc(Br)cc1Br | 0.0287 µM (active)
CCOCn1c(-c2ccc(Cl)cc2)c(C#N)c(Br)c1C(F)(F)F | 0.0346 µM (active)
CCCCCCCCCCCCOS(=O)(=O)O | 2.56 µM (active) and 5.11 µM (active)
O=[N+]([O-])c1ccccc1O | 34.8 µM (active) and 21.1 µM (active)
O=C(CBr)c1ccc(O)cc1 | 4.69 µM (active)
Cc1cc(Cl)ccc1O | 14.9 µM (active)
O=C(O)COc1cc(Cl)c(Cl)cc1Cl | 0.692 µM (active)
O=[N+]([O-])c1ccc(Cl)c([N+](=O)[O-])c1 | 4.83 µM (active)
COc1nn(C(=O)NS(=O)(=O)c2ccccc2OC(F)(F)F)c(=O)n1C | 9.99 µM (active)
O=S1(=O)OC(c2cc(Br)c(O)c(Br)c2)(c2cc(Br)c(O)c(Br)c2)c2ccccc21 | 0.109 µM (active)
